PubChem BioAssay (EPA / NIEHS)
“And” between values parts separate entries of the source, which are not always exact repeats. Identical values can stand only once. Some structures have more than one record in an assay (separate samples or runs), and their calls can disagree. The source made the active and inactive calls. Rule for the calls: active = hit-call score of the fitted dose curve at least 0.9, where 1 is the maximum; inactive = score below 0.9.

Tests used:
[1] = ATG_GRE_CIS: Attagene CIS-FACTORIAL HepG2 Assay for human Glucocorticoid Response Elements (GRE) (AID 2282947); conditions: HepG2 GRE cis-reporter, Attagene multiplex mRNA; AC50: actives raise or lower the signal unless noted; outcome: actives raise or lower the signal unless noted
Procedure, shortened: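 Transient MRTU transfection of human HepG2 liver cells; cis-regulated reporters report endogenous factors. 24 h dosing → RNA isolation → RT-PCR → 6-FAM primer extension → HpaI cut → CE fragment analysis. Bidirectional fit, DMSO negative control.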

[2] = ATG_ISRE_CIS: Attagene CIS-FACTORIAL HepG2 Assay for human Interferon Regulatory Factor 1 (IRF1) binding to an Interferon-Stimulated Response Element (ISRE) (AID 2282948); conditions: HepG2 ISRE cis-reporter (Attagene), mRNA transcription readout; actives raise or lower the signal
Procedure, shortened: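 Cell-based cis-reporter assay; HepG2; 24 h exposure; reporter mRNA by RT-PCR plus capillary electrophoresis fluorescence; activity in either direction scored relative to DMSO.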

[3] = ATG_M_32_CIS: Attagene CIS-FACTORIAL HepG2 Assay for M32 Transcription Factor (Internal Marker) (AID 2282949); conditions: HepG2 Attagene cis-factorial M32 reporter, mRNA; actives raise or lower the signal;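 note: background control marker of the multiplexed CIS panel rather than a real target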
Procedure, shortened: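 HepG2 cells transiently transfected with multiplexed cis-regulated reporter units, dosed 24 h. Reporter mRNA quantified by RT-PCR, 6-FAM labelling, HpaI digestion and capillary electrophoresis; bidirectional fit vs DMSO.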

[4] = ATG_M_06_CIS: Attagene CIS-FACTORIAL HepG2 Assay for M06 Transcription Factor (Internal Marker) (AID 2282950); conditions: HepG2 Attagene CIS-FACTORIAL M06 internal marker reporter; actives raise or lower the signal
Procedure, shortened: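 Steps: transfect HepG2 with multiplexed cis-element reporter constructs; dose chemical 24 h; extract RNA with DNase treatment; reverse-transcribe, PCR-amplify, 6-FAM label, HpaI digest; separate fragments by capillary electrophoresis. Activity fitted both directions versus DMSO.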

[5] = target: Hypoxia-inducible factor 1-alpha (Homo sapiens) (UniProt Q16665); experiment: ATG_HIF1a_CIS: Attagene CIS-FACTORIAL HepG2 Assay for human Hypoxia Inducible Factor 1 (HIF1A) (AID 2282951); conditions: HepG2 Attagene cis-factorial HIF1a reporter transcription; actives raise or lower the signal
Sequence of Hypoxia-inducible factor 1-alpha (Homo sapiens) (Q16665 whole entry, looked up): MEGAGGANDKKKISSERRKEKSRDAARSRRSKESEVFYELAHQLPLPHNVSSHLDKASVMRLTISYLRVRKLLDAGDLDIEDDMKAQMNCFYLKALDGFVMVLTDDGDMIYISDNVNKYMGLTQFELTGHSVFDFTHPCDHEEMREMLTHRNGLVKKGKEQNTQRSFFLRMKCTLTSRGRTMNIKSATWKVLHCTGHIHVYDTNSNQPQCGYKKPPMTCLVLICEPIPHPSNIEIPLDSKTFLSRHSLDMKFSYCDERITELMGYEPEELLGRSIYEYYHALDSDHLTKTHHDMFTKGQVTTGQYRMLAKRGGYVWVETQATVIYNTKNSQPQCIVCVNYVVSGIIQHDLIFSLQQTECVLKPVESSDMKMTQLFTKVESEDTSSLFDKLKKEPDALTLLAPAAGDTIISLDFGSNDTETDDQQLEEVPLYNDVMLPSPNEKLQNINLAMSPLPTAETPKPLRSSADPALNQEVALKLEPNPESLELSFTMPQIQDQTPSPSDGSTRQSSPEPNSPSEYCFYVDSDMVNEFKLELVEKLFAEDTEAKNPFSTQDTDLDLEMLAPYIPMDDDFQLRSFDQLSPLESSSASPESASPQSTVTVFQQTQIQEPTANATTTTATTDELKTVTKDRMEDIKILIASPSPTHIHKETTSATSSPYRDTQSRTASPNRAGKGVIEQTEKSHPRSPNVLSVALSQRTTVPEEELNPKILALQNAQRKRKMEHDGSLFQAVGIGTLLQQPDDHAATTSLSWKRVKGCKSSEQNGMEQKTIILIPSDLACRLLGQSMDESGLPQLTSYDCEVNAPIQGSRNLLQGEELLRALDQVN
Procedure, shortened: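 RT-PCR/capillary electrophoresis fluorescence readout of reporter transcripts from endogenous-TF-driven cis elements in transfected HepG2 cells, 24 h exposure; activity fitted in both directions against DMSO controls.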

[6] = target: Hepatocyte nuclear factor 6 (Homo sapiens) (UniProt Q9UBC0); experiment: ATG_HNF6_CIS: Attagene CIS-FACTORIAL HepG2 Assay for human Hepatocyte Nuclear Factor 6 (HNF6) (AID 2282952); conditions: HepG2 Attagene cis-factorial HNF6 reporter transcription; actives raise or lower the signal
Sequence of Hepatocyte nuclear factor 6 (Homo sapiens) (Q9UBC0 whole entry, looked up, the tested form may be a part): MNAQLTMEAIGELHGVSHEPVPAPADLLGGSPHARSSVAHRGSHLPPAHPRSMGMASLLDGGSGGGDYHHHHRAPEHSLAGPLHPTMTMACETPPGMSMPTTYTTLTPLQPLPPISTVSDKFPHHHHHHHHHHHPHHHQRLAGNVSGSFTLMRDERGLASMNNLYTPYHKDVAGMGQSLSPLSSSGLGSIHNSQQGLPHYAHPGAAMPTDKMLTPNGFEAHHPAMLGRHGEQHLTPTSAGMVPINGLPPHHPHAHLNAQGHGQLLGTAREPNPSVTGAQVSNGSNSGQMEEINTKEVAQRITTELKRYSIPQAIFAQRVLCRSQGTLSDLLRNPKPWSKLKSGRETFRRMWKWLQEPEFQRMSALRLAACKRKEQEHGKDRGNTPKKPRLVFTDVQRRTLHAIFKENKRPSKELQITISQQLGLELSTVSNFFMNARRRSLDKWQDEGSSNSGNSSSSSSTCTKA
Procedure, shortened: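 Reporter mRNA induction or loss in HepG2 after 24 h exposure; transient cis-MRTU transfection; fragments quantified by capillary electrophoresis; bidirectional analysis, DMSO as negative control.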

[7] = target: Heat shock factor protein 1 (Homo sapiens) (UniProt Q00613); experiment: ATG_HSE_CIS: Attagene CIS-FACTORIAL HepG2 Assay for human Heat Shock Transcription Factor 1 (HSE) (AID 2282953); conditions: HepG2 HSE cis-reporter, Attagene RNA transcription; actives raise or lower the signal
Sequence of Heat shock factor protein 1 (Homo sapiens) (Q00613 whole entry, looked up, the tested form may be a part): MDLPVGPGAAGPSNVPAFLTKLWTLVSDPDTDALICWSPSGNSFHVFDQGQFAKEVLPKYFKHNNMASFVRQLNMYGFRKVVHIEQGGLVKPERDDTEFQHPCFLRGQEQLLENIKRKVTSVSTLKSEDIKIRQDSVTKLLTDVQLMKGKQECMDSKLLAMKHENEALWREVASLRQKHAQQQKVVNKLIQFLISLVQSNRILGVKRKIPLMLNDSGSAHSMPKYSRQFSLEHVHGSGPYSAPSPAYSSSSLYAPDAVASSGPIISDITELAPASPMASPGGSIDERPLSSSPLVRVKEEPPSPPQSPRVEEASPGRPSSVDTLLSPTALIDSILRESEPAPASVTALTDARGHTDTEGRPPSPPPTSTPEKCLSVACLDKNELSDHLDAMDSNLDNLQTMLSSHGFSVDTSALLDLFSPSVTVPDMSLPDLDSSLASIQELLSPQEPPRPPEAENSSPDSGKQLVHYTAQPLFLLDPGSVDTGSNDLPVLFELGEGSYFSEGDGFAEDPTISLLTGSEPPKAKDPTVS
Procedure, shortened: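 Cells were transfected with cis-element-driven reporter constructs, dosed for 24 h, then total RNA was reverse-transcribed and reporter cDNA amplified, FAM-labelled and digested with HpaI. Fragments were resolved by capillary electrophoresis; gain or loss was fitted against DMSO.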

[8] = ATG_MRE_CIS: Attagene CIS-FACTORIAL HepG2 Assay for human Metal Responsive Element (MRE) (AID 2282954); conditions: HepG2 MRE cis-reporter transcription, Attagene multiplex; actives raise or lower the signal
Procedure, shortened: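 Transient MRTU transfection of HepG2 (FuGene 6); 24 h dosing; total RNA → oligo(dT) RT, PCR, 6-FAM primer extension, HpaI cut, CE. Bidirectional fit vs DMSO.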

[9] = ATG_PBREM_CIS: Attagene CIS-FACTORIAL HepG2 Assay for human Phenobarbital-responsive Enhancer Module (PBREM) (AID 2282955); conditions: HepG2 PBREM cis-reporter, Attagene multiplexed transcription; actives raise or lower the signal
Procedure, shortened: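 Reporter mRNA read by RT-PCR, 6-FAM primer extension, HpaI digestion and capillary electrophoresis. Transfected HepG2 cells, 24 h compound exposure. Gain or loss of signal fitted bidirectionally relative to DMSO baseline.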

[10] = target: Paired box protein Pax-6 (Homo sapiens) (UniProt P26367); experiment: ATG_Pax6_CIS: Attagene CIS-FACTORIAL HepG2 Assay for human Paired Box 6 (PAX6) (AID 2282956); conditions: HepG2 CIS-FACTORIAL PAX6 reporter transcription, RNA readout; actives raise or lower the signal
Sequence of Paired box protein Pax-6 (Homo sapiens) (P26367 whole entry, looked up): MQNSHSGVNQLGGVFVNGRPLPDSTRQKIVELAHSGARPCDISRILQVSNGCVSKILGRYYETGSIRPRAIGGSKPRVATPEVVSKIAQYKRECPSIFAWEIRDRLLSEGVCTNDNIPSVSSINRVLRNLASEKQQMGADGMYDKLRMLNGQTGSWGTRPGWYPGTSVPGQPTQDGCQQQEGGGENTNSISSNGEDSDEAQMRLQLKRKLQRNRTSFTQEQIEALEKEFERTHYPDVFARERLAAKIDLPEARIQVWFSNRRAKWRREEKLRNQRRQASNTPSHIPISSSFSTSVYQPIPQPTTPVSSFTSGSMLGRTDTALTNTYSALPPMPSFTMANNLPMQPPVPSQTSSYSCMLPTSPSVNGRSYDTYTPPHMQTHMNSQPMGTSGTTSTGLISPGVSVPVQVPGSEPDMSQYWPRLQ
Procedure, shortened: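 Multiplexed cis-reporter HepG2 system; 24 h treatment; reporter mRNA read by RT-PCR/CE fluorescence; bidirectional fit vs DMSO.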

Compound	outcome [1]	outcome [2]	outcome [3]	outcome [4]	outcome [5]	outcome [6]	outcome [7]	outcome [8]	outcome [9]	outcome [10]	AC50 [5]	AC50 [7]	AC50 [8]	AC50 [9]	AC50 [3]	AC50 [2]	AC50 [10]
OCC(CO)(CBr)CBr	inactive	inactive	inactive	inactive	inactive	inactive	inactive	inactive	inactive	inactive							
O=C1Cc2ccccc2N1c1c(Cl)cccc1Cl	inactive	inactive	inactive	inactive		inactive				inactive	75.3 µM (active)	130 µM (active)	91.5 µM (active)	1.23 µM (active)			
CCN(CCC#N)c1ccccc1	inactive	inactive	inactive	inactive	inactive	inactive	inactive	inactive	inactive	inactive							
O=C(Nc1cccc([N+](=O)[O-])c1)c1cc2ccccc2cc1O	inactive	inactive	inactive	inactive	inactive	inactive	inactive	inactive		inactive				3.64 µM (active)			
Cc1cncc(C)c1	inactive	inactive	inactive	inactive	inactive	inactive	inactive	inactive	inactive	inactive							
CCCCCCCCCCCCCCCC(=O)OC	inactive	inactive	inactive	inactive	inactive	inactive	inactive	inactive	inactive	inactive							
CC(C)(C)c1ccc(CCC=O)cc1	inactive	inactive	inactive	inactive	inactive	inactive	inactive	inactive	inactive	inactive							
CCCCN(C)C	inactive	inactive	inactive	inactive	inactive	inactive	inactive	inactive	inactive	inactive							
Cc1cc(C(C)(C)C)c(O)c(C(C)(C)C)c1	inactive	inactive	inactive	inactive	inactive	inactive	inactive		inactive	inactive		95.9 µM (active)	52.9 µM (active) and 91.4 µM (active)		53.6 µM (active)		
C=C(c1ccc(C(=O)O)cc1)c1cc2c(cc1C)C(C)(C)CCC2(C)C	inactive	inactive	inactive	inactive	inactive	inactive			inactive			16.2 µM (active) and 27.9 µM (active)	13.8 µM (active) and 23 µM (active)	30.3 µM (active)	32.2 µM (active)	16.8 µM (active)	14.9 µM (active) and 25.3 µM (active)
